According to paper PMC12751014, “Non-Catalytic Inhibitors of the p38/MK2 Interface: Repurposing Approved Drugs to Target Neuroinflammation in Alzheimer’s Disease” (Journal of Medicinal Chemistry, 2025):
Out of some 1,900 compounds screened, about 50 (3%) showed an effect of 50% or more. The list comes from a sample in which strong results are over-represented; it also holds similar structures and randomly drawn compounds.

Each compound was assayed against p38/MK2 protein–protein interaction (VF-p38α / GST-MK2) (Homo sapiens, UniProt Q16539) (assay: primary screen, percent of control activity; higher = less effect of the substance).
Sequence of p38/MK2 protein–protein interaction (VF-p38α / GST-MK2) (Q16539 2-360 limits assumed): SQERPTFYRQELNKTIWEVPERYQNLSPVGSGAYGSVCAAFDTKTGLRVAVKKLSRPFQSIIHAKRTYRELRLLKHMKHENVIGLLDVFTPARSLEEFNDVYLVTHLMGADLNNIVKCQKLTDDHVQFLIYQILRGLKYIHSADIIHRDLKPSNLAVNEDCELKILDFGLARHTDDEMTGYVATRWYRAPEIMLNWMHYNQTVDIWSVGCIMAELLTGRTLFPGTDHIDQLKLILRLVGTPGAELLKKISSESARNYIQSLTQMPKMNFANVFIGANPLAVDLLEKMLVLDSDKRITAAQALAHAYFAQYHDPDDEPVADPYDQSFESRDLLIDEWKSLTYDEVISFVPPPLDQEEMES
Parameters: species or system HEK293T cell lysate transfected with VF-p38α and GST-MK2; unclear (methods say 'quintuplet replicates')
Procedure: The TR-FRET assay was conducted in a 1536-well plate (Corning, catalog no. 3724) with HEK293T cell lysate transfected with VF-p38α and GST-MK2. Cell-lysate concentration was optimized with a titration experiment. Anti-Flag-Tb and anti-GST-d2 antibodies (Revvity, catalog no. 61FGBTLB) were used to couple p38α and MK2, respectively. A multiple-drop Combi dispenser (Thermo Scientific) combined reaction mixtures in quintuplet replicates. The TR-FRET signals were measured using a BMG Labtech PHERAstar FSX plate reader and normalized to the percent of DMSO control.
In the case of CC1CN(CC(=O)Nc2ccc3c(c2)Cc2cccc(-c4cc(=O)cc(N5CCOCC5)o4)c2S3)CC(C)O1 (centres unmarked), the Pct of control is reported as 82.7%. In the case of CC(C)Oc1ccc(-c2cnc3c(-c4ccnc5ccccc45)cnn3c2)cc1, the Pct of control is reported as 89.1%. Compound O=C(C=Cc1cccc(S(=O)(=O)Nc2ccccc2)c1)NO has a Pct of control of 103%. For COc1ccc(CCC(=O)c2c(O)cc(OC3OC(CO)C(O)C(O)C3OC3OC(C)C(O)C(O)C3O)cc2O)cc1O (centres unmarked), the Pct of control was 94.3%. With Cc1coc2c1C(=O)C(=O)c1c-2ccc2c1CCCC2(C)C the Pct of control was 79.4%. In the case of CN(C)C1C(=O)C(C(N)=O)=C(O)C2(O)C(=O)C3=C(O)c4c(O)cccc4C(C)(O)C3C(O)C12.O.O (centres unmarked), the Pct of control is reported as 48.8%. Work on O=C1c2c(O)ccc(O)c2C(=O)c2c(NCCNCCO)ccc(NCCNCCO)c21 yielded a Pct of control of 45.7%. Cc1ccccc1-n1c(Cn2ncc3c(N)ncnc32)nc2cccc(C)c2c1=O was tested, and the Pct of control was 93.1%. For c1ccc(Cn2c(-c3ccc(OCC(C4CCNCC4)n4c(-c5ccccc5)nc5ccccc54)cc3)nc3ccccc32)cc1 (centres unmarked), the Pct of control was 21.2%. Work on CCOC(=O)C1=C(COCCN)NC(C)=C(C(=O)OC)C1c1ccccc1Cl.O=S(=O)(O)c1ccccc1 (centres unmarked) yielded a Pct of control of 91.6%. For Clc1ccc(CCC(Cn2ccnc2)Sc2c(Cl)cccc2Cl)cc1.O=[N+]([O-])O (centres unmarked), the Pct of control was 90.3%. In the case of Cl.c1ccc2c(CC3=NCCN3)cccc2c1, the Pct of control is reported as 94.8%. CCOc1ccc(NC(C)=O)cc1 showed a Pct of control of 97.7%. Compound CCOC(=O)c1ccc(N)cc1 has a Pct of control of 97.4%. O=C1O[C@H]([C@@H](O)CO)C(O)=C1O gave a Pct of control of 100%. In the case of CCNCC.O=C(O)Cc1ccccc1Nc1c(Cl)cccc1Cl, the Pct of control is reported as 95.1%. For C=CC(=O)Nc1cccc(Sc2nc(Nc3ccc(N4CCN(C)CC4)cc3)ncc2Cl)c1, the Pct of control was 91.7%. With COc1cc(OC)c(OC)cc1C=O the Pct of control was 91.5%. For Cc1cc2c(cc1S(N)(=O)=O)S(=O)(=O)CCC2, the Pct of control was 94.1%. With CCOC(=O)c1ccc(C#Cc2ccc3c(c2)C(C)(C)CCS3)nc1 the Pct of control was 106%. In the case of O=c1c2ccccc2nc2n1CCc1c-2[nH]c2ccccc12, the Pct of control is reported as 100%. In the case of Cc1cccc(C(C)c2cnc[nH]2)c1C.Cl (stereo not drawn) [S3060], the Pct of control is reported as 91.6%. Nc1ccc(-c2ccc3ncc4ccc(=O)n(-c5cccc(C(F)(F)F)c5)c4c3c2)cn1 was tested, and the Pct of control was 87.9%. Compound COC(=O)C1=CO[C@@H](O[C@@H]2O[C@H](CO)[C@@H](O)[C@H](O)[C@H]2O)[C@@H]2C(CO)=CC[C@H]12 has a Pct of control of 90.4%. Compound O=C1CC(=O)c2c(Cl)c(Cl)c(Cl)c(Cl)c21 has a Pct of control of 32.6%. For Cc1cc(Nc2ccc(NC(=O)c3ccc(Nc4ccnc5ccccc45)cc3)cc2)nc(N)n1, the Pct of control was 17.7%. Compound CCc1oc2ccccc2c1C(=O)c1cc(Br)c(O)c(Br)c1 has a Pct of control of 103%. CC1(C)CCC(C)(C)c2cc(NC(=O)c3ccc(C(=O)O)cc3)ccc21 showed a Pct of control of 92.2%. O=C(NCCCNc1nc(Nc2cccc(NC(=O)N3CCCC3)c2)ncc1I)c1cccs1 was tested, and the Pct of control was 105%. Compound CN(CC(=O)N(Cc1ccc(C2CCCCC2)cc1)c1ccc(C(=O)O)cc1)S(=O)(=O)c1c(F)c(F)c(F)c(F)c1F has a Pct of control of 24.1%. In the case of CN(c1ncccc1CNc1nc(Nc2ccc3c(c2)CC(=O)N3)ncc1C(F)(F)F)S(C)(=O)=O, the Pct of control is reported as 106%. Work on CC(NC(=O)C(C#N)=Cc1cccc(Br)n1)c1ccccc1 (centres unmarked) yielded a Pct of control of 24.1%. For COc1cc(-c2ncn(C=CC(=O)OC(C)C)n2)cc(C(F)(F)F)c1, the Pct of control was 91.8%. Work on Cc1ccc(Cl)c(Nc2ccccc2C(=O)[O-])c1Cl.[Na+] yielded a Pct of control of 95.1%. Cc1cccc(N(C)C(=S)Oc2ccc3ccccc3c2)c1 gave a Pct of control of 101%. O=C1NC(=O)C(=Cc2ccc3nccc(-c4ccncc4)c3c2)S1 was tested, and the Pct of control was 126%. Work on CCOc1nc2cccc(C(=O)O)c2n1Cc1ccc(-c2ccccc2-c2nc(=O)o[nH]2)cc1 yielded a Pct of control of 94.5%. For CNCC(O)c1ccc(O)c(O)c1.O=C(O)C(O)C(O)C(=O)O (centres unmarked), the Pct of control was 92.6%. NC(=O)N/N=C/c1ccc([N+](=O)[O-])o1 was tested, and the Pct of control was 106%. In the case of CCOC(=O)[C@H](CCc1ccccc1)N[C@H]1CS[C@H](c2cccs2)CN(CC(=O)O)C1=O.Cl, the Pct of control is reported as 77.1%. CC(=O)O.Cc1cc2c(C(C)C)c(O)c(O)c(C=O)c2c(O)c1-c1c(C)cc2c(C(C)C)c(O)c(O)c(C=O)c2c1O [S2812] was tested, and the Pct of control was 29.9%. CC(=O)OC1(C(C)=O)CCC2C3C=C(C)C4=CC(=O)CCC4(C)C3CCC21C (centres unmarked) was tested, and the Pct of control was 106%. Cc1cccc(C)c1NC(=O)C1CCCCN1C.Cl (centres unmarked) gave a Pct of control of 95.5%. In the case of COC(=O)C1=C(C)NC(C)=C(C(=O)OCCN2CCN(C(c3ccccc3)c3ccccc3)CC2)C1c1cccc([N+](=O)[O-])c1 (centres unmarked), the Pct of control is reported as 121%. CCOc1ccccc1-n1c(C(C)N2CCN(C(=O)COc3ccc(Cl)cc3)CC2)nc2ccccc2c1=O (centres unmarked) was tested, and the Pct of control was 100%. With O=[N+]([O-])c1ccc2c(c1)S(=O)(=O)C=C2 the Pct of control was 58.2%. Nc1nccc(Oc2ccc(NC(=O)c3c[nH]cc(-c4ccc(F)cc4)c3=O)cc2F)c1Cl was tested, and the Pct of control was 73.2%. With N#CC(c1ccc(Cl)cc1)c1c(Cl)cc(-n2ncc(=O)[nH]c2=O)cc1Cl (centres unmarked) the Pct of control was 72%. CC(=O)O.Cc1cc2c(C(C)C)c(O)c(O)c(C=O)c2c(O)c1-c1c(C)cc2c(C(C)C)c(O)c(O)c(C=O)c2c1O [S2303] showed a Pct of control of 26.8%. O=c1c(-c2ccc(O)cc2)coc2cc(O)cc(O)c12 gave a Pct of control of 102%. Work on COc1cc2c(cc1-c1c(C)noc1C)ncc1[nH]c(=O)n(C(C)c3ccccn3)c12 (centres unmarked) yielded a Pct of control of 53.6%. With CN1CCN(c2nc(C3=C(c4c[nH]c5ccccc45)C(=O)NC3=O)c3ccccc3n2)CC1 the Pct of control was 109%. With CC1=CC(=O)NS(=O)(=O)O1.[K] the Pct of control was 95.6%. Work on CC(C)Cc1ccc(C(C)C(=O)O)cc1 (centres unmarked) yielded a Pct of control of 93%. With CN1CCc2cccc3c2C1Cc1ccc(O)c(O)c1-3.CN1CCc2cccc3c2C1Cc1ccc(O)c(O)c1-3.Cl.Cl.O (centres unmarked) the Pct of control was 44.4%. CCCC[N+]1(C)C2CC(OC(=O)C(CO)c3ccccc3)CC1C1OC12.[Br-] (centres unmarked) was tested, and the Pct of control was 96.8%. In the case of COc1ccccc1S(=O)(=O)Nc1ccc2c(c1)CN(C)C(=O)N2, the Pct of control is reported as 117%. CCCC1OC2CC3C4CCC5=CC(=O)C=CC5(C)C4C(O)CC3(C)C2(C(=O)CO)O1 (centres unmarked) was tested, and the Pct of control was 101%. Cc1cc(C(C#N)c2ccc(Cl)cc2)c(Cl)cc1NC(=O)c1cc(I)cc(I)c1[O-].[Na+] (centres unmarked) was tested, and the Pct of control was 46.2%. CC12CC3CC(C)(C1)CC(N)(C3)C2.Cl showed a Pct of control of 94.2%. Work on Cc1cc2c(C(=O)NC[C@H](C)c3ccccc3)c(O)c(O)cc2c(O)c1-c1c(C)cc2c(C(=O)NC[C@H](C)c3ccccc3)c(O)c(O)cc2c1O yielded a Pct of control of 36.8%. CC[C@@H]([C@H](C)O)n1ncn(-c2ccc(N3CCN(c4ccc(OC[C@@H]5CO[C@@](Cn6cncn6)(c6ccc(F)cc6F)C5)cc4)CC3)cc2)c1=O showed a Pct of control of 97%. For CN1CCN(C2CCN(C(=O)Nc3cc(Oc4ccc(NC(=O)C5(C(=O)Nc6ccc(F)cc6)CC5)c(F)c4)ccn3)CC2)CC1, the Pct of control was 46.1%. COC(=O)C1=C(C)NC(C)=C(C(=O)OC)C1c1ccccc1[N+](=O)[O-] was tested, and the Pct of control was 87%. In the case of O.O.O=c1c(O)c(-c2ccc(O)c(O)c2)oc2cc(O)cc(O)c12, the Pct of control is reported as 73.1%. Compound O=c1c(O)c(-c2ccc(O)cc2)oc2cc(O)cc(O)c12 has a Pct of control of 75.1%. In the case of CC1(C)CCC2=C(O1)c1ccccc1C(=O)C2=O, the Pct of control is reported as 102%. Compound CC(C)(Oc1ccc(CCNC(=O)c2ccc(Cl)cc2)cc1)C(=O)O has a Pct of control of 96.7%. In the case of CC(=CC(=O)Nc1ccccc1C(=O)O)c1ccc2ccccc2c1, the Pct of control is reported as 105%. COc1cc2nc(N(C)CCCNC(=O)C3CCCO3)nc(N)c2cc1OC.Cl (centres unmarked) showed a Pct of control of 17.9%. Work on O=C(O)CCC1CCC(c2cc(F)ccc2F)(S(=O)(=O)c2ccc(Cl)cc2)CC1 (centres unmarked) yielded a Pct of control of 85.6%. In the case of Br.CN1C2CC(OC(=O)C(CO)c3ccccc3)CC1C1OC12 (centres unmarked), the Pct of control is reported as 98.3%. CCOc1nc2cccc(C(=O)O)c2n1Cc1ccc(-c2ccccc2-c2nn[nH]n2)cc1 was tested, and the Pct of control was 95%. Cc1cc(OCc2nnc(SC3CCCC3)n2-c2cccnc2)ccc1-c1ccc(S(C)(=O)=O)cc1 was tested, and the Pct of control was 94.4%. In the case of COc1c(C)cnc(Cn2cnc3c(Cl)nc(N)nc32)c1C, the Pct of control is reported as 111%. Nc1ccccc1NC(=O)c1ccc(CNC(=O)OCc2cccnc2)cc1 showed a Pct of control of 96.2%. In the case of CS(=O)(=O)c1ccc(C2=C(c3ccccc3)C(=O)OC2)cc1, the Pct of control is reported as 26.5%.
